Each structure is given as a SMILES string. “And” between values parts separate entries of the source, which are not always exact repeats. Identical values can stand only once. The source made the active and inactive calls. Unless noted, the rule behind the calls is not given here.

Assay [1] deals with Hepatitis C virus NS3 helicase. Nature of the assay: HCV NS3 helicase inhibitors, primary screen, biochemical, fluorescence polarization, LOPAC1280 library (AID 687035; in the data active = inhibition above about 37%). As to conditions: Purified HCV NS3 helicase, Cy5-dT15 ssDNA binding fluorescence polarization; stronger effect = higher value; concentration not given here.
Assay [2] is described as follows: Cy5 fluorescence quenching or enhancement artefacts, artefact control for HCV NS3 helicase inhibitor project, biochemical, LOPAC1280 (AID 687037). As to conditions: Cy5-DNA-NS3h complex fluorescence interference counterscreen. (A counterscreen serves to expose hits that act by an unwanted route or on another target.)
In assay [3] the test system is Aerobactin synthetase IucA (Klebsiella pneumoniae). Description: IucA aerobactin synthetase inhibitors, biochemical, Tocris library, absorbance (AID 1345561).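 Note: 100% = enzyme without compound and 0% = no enzyme.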 Particulars: purified IucA enzyme assay, absorbance (OD) read-out; stronger effect = lower value;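 tested at 8 µM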.
The nature of assay [4]: sensitizers of A549 cells to miR-34 induction, primary screen, imaging, A549 dox-inducible miR-34, nuclei and caspase counts (AID 1347080;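 active = compounds whose cell count with miR-34 switched on is under 0.7 times the count with it off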). As to conditions: A549 miR-34 inducible, Hoechst nuclei count, 48 h.
The nature of assay [5]: phospholipid biosynthesis inhibitors in animal cells, primary screen, cell-based, LOPAC library, screen 4 (AID 1347384). Particulars: phospholipid biosynthesis inhibition screen, at 10 µM.
Assay [6] in a line: viability rescue of complex I mutant cybrids, primary screen, cell-based, galactose medium, ATP luminescence (AID 1645843;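 active = z-score of at least 1.8 in each of two replicates, scored against plate mean and spread of sample wells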;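 note: positive z means more ATP and so rescue of galactose-driven cybrid death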). As to conditions: complex I mutant cybrid cells, 72 h, stronger effect = higher value.
Assay [7] in a line: circadian clock period modulators, cell-based, LOPAC library, luminescence reporter (AID 2774).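 Note: values are relative to mean of DMSO wells on each plate.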 As to conditions: circadian reporter cells, at 7 µM, actives lie on both sides.
Assay [8] can be described thus: hESC survival regulators, cell-based (AID 493140).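 Note: cells exposed to compounds for four days before counting.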 As to conditions: human embryonic stem cell survival screen; stronger effect = higher value.
The nature of assay [9]: inhibitors of Cryptococcus chitosan production, flow cytometry, Cibacron Brilliant Red staining (AID 1347148).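 Note: compound exposure lasted three days at 37 degrees C.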 Particulars: Cryptococcus neoformans chitosan, stronger effect = lower value; at 10 µM unless noted. A general note: Flow cytometry measures light scatter and fluorescence of single cells or particles in a stream.
Assay [10] in a line: survival rescue of mitochondrial mutant cells in low glucose, primary screen, MELAS cybrids, Rieske KO mouse fibroblasts, CellTiter-Glo (AID 1508586;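 active = mean z-score across replicates of 1.96 or higher in either the MELAS or the Rieske mutant cell line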;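 note: z relative to plate mean and SD of compound and empty wells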).
Assay [11] can be described thus: liver-stage malaria parasite growth inhibition, primary screen, cell-based, HepG2, luciferase luminescence, HepG2 viability (AID 624349; in the data active = parasite load remaining mostly below about 12%, no sharp cut-off; inactive = mostly above about 10%;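 note: 100% = mean of DMSO negative control wells on the same plate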). Particulars: P. berghei liver stage in HepG2, luciferase luminescence, concentration not given here; parasite load remaining: stronger effect = lower value; viability: measured here: HepG2 viability without parasites.
Setting [12] is: stronger effect = lower value, cell number ratio, induced over uninduced.
Where [13] appears, read: measured here: relative caspase fold change +Dox/-Dox.
The mark [14] stands for this setting: measured here: total cells with miR-34 induction, stronger effect = lower value.
Setting [15] is: measured here: total cells without miR-34 induction.
Where [16] appears, read: MELAS cybrid survival, CellTiter-Glo 48 h, stronger effect = higher value.
Setting [17] is: Rieske KO mouse fibroblast survival, CellTiter-Glo 72 h.

For the molecule `c1ccc(C(NCCNC(c2ccccc2)c2ccccc2)c2ccccc2)cc1`, the inhibition in [1] was -4% (inactive). For the same molecule, in [2], the fluorescence ratio (interference) was 1 (inactive). Moreover, in [3], the remaining activity was 112% (inactive). Also, the fold change in assay [4] (setting [12]) is 0.972 (inactive) and 0.853 (inactive); in assay [4] (setting [13]), 0.809 and 1.79. The cell count in assay [4] (setting [14]) is 5830 and 5710; in assay [4] (setting [15]) it was 5990 and 6700. In addition, the molecule was called inactive in assay [5]. Besides, in assay [6], the z-score was -1.29 (inactive) and -0.705 (inactive).

Consider `CCCCCCC(=O)OC1CC(C)(C)NC(C)(C)C1`, for which the inhibition in [1] is -4% (inactive). The fluorescence ratio (interference) in assay [2] is 0.9 (inactive). In addition, in assay [3], the remaining activity is 97.8% (inactive). Also, the fold change in [4] (setting [12]) was 0.999 (inactive) and 0.934 (inactive); in assay [4] (setting [13]) it was 0.562 and 1.2. The cell count in assay [4] (setting [14]) was 9880 and 8660; in assay [4] (setting [15]), 9890 and 9270. The outcome in [5] was inactive. Besides, the z-score in [6] was 0.56 (inactive) and 0.015 (inactive).

With `COc1ccc2c(c1)c(CC(=O)N1CCOCC1)c(C)n2C(=O)c1ccc(Cl)cc1`, the period change in [7] was -0.115 h (inactive). Moreover, in [8], the survival was 105 (inactive). The remaining activity in assay [3] is 123% (inactive). Besides, the fold fluorescence in [9] is 2.56 (active). For the same molecule, the z-score is -0.237 (inactive) in [10] (setting [16]), -0.286 in assay [10] (setting [17]) and -0.295 (inactive) in assay [6].

Consider `CCN(CC)CCOC(=O)c1cc(Cl)c(N)cc1OC`, for which, in [7], the period change was -0.055 h (inactive). The inhibition in assay [1] was -6% (inactive). Also, the fluorescence ratio (interference) in assay [2] is 1 (inactive). Besides, the remaining activity in assay [3] is 95% (inactive). In addition, the fold change in [4] (setting [12]) is 0.965 (inactive) and 0.955 (inactive); in assay [4] (setting [13]) it was 1.47 and 1.03. Also, the cell count was 10500 and 9010 in [4] (setting [14]); 10800 and 9430 in [4] (setting [15]). Moreover, the outcome in [5] was inactive. The z-score in assay [6] is 0.75 (inactive) and 0.1 (inactive).

On to `COc1ccc(NC(=O)c2ccc(-c3ccc(-c4noc(C)n4)cc3C)cc2)cc1N1CCN(C)CC1`, for which the period change in [7] is 0.065 h (inactive). Further, the inhibition in [1] was -3% (inactive). In addition, the fluorescence ratio (interference) in assay [2] is 0.9 (inactive). The remaining activity in [3] was 119% (inactive). Moreover, the fold change in [4] (setting [12]) is 0.954 (inactive) and 1.08 (inactive); in assay [4] (setting [13]), 0.805 and 0.587. Moreover, the cell count in [4] (setting [14]) is 510 and 1390; in [4] (setting [15]) it was 535 and 1290. Besides, the result in assay [5] was inactive. Besides, in [6], the z-score was -1.29 (inactive) and -0.715 (inactive).

In the case of `c1ccc(C(NCc2cccnc2)(c2ccccc2)c2ccccc2)cc1`, the inhibition in assay [1] is 0% (inactive). In [2], the fluorescence ratio (interference) is 1 (inactive). In addition, in assay [3], the remaining activity is 95% (inactive). The fold change in assay [4] (setting [12]) is 1.09 (inactive) and 0.901 (inactive); in [4] (setting [13]), 1.48 and 1.53. Further, the cell count in assay [4] (setting [14]) was 7080 and 6130; in [4] (setting [15]), 6480 and 6800. Moreover, in assay [5], the result was inactive. Moreover, the z-score in [6] is -1.03 (inactive) and -0.695 (inactive).

With `Nc1ccc(-c2nc3ccc(-c4nc5ccc(N)cc5[nH]4)cc3[nH]2)cc1`, the inhibition in assay [1] is -5% (inactive). The fluorescence ratio (interference) in assay [2] is 0.6 (active). Also, the remaining activity in assay [3] was 107% (inactive). Moreover, the fold change was 1.02 (inactive) and 0.968 (inactive) in [4] (setting [12]); 0.586 and 0.928 in assay [4] (setting [13]). In addition, the cell count was 11200 and 10100 in assay [4] (setting [14]); 10900 and 10500 in assay [4] (setting [15]). In addition, the outcome in [5] was inactive. Also, the z-score in [6] was 4.82 (active) and 5.54 (active).

Take `C[C@H](NC(=O)/C(C#N)=C/c1ccc(O)c(O)c1)c1ccccc1`: the period change in assay [7] is 0.035 h (inactive). The inhibition in assay [1] was -1% (inactive). Moreover, the fluorescence ratio (interference) in assay [2] is 1 (inactive). Further, the remaining activity in assay [3] was 111% (inactive). Further, the fold change was 0.957 (inactive) and 0.876 (inactive) in assay [4] (setting [12]); 2.11 and 1.78 in assay [4] (setting [13]). The cell count in [4] (setting [14]) is 6810 and 7420; in [4] (setting [15]), 7120 and 8470. The result in assay [5] was inactive. Also, the z-score in assay [6] was -1 (inactive) and -0.545 (inactive).

Turning to `CCCn1c(=O)c(C)cn2nc(N)nc12`, the inhibition in [1] was -2% (inactive). In addition, the fluorescence ratio (interference) in assay [2] was 1 (inactive). Moreover, the remaining activity in assay [3] is 123% (inactive). For the same molecule, the fold change in assay [4] (setting [12]) is 0.963 (inactive) and 0.912 (inactive); in assay [4] (setting [13]), 2.19 and 0.621. Also, the cell count was 10000 and 9600 in assay [4] (setting [14]); 10400 and 10500 in [4] (setting [15]). Besides, the outcome in assay [5] was inactive. Also, in [6], the z-score was 0.8 (inactive) and -0.21 (inactive).

As to `Nc1ncnc2n[nH]c(Nc3ccc(F)cc3)c12`, in assay [11], the parasite load remaining is 34.8% (inactive). In [11], this molecule had a viability of 85.8%. Moreover, the inhibition in assay [1] was -5% (inactive). Further, the fluorescence ratio (interference) in assay [2] is 1 (inactive). For the same molecule, the remaining activity in assay [3] is 105% (inactive). The z-score in assay [10] (setting [16]) is -0.494 (inactive); in [10] (setting [17]) it was 0.733; in [6] it was 0.375 (inactive) and 0.16 (inactive).

By inhibition is commonly meant the relative decrease from the control value, in per cent. A word on the remaining activity: it is the signal under treatment as a percentage of the control signal. The viability is a per cent measure of how many cells are alive, often set against a control.
